Screening results (PubChem)
IL-1B inflam inh – inflammasome signaling inhibition, IL-1 beta readout; THP-1 LPS/ATP IL-1B secretion, AlphaLISA, 16 h; stronger effect = lower value; activity change, % at 57.5 µM; 4.7% of 360,000 active; in the data active = activity change below about -50%; inconclusive = mostly about -30% to -49%
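THP-1 cells pretreated 1 hr with compounds (up to 57.5 uM final), then stimulated with LPS (250 ng/mL final) plus ATP (1.25 mM final); secreted IL-1B measured by AlphaLISA after 16 hr, decreased signal indicating inhibition.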
HT1080 IDH1KD tx – HT-1080 IDH1 knockdown cell toxicity (counter line). AID 686971. HT-1080 IDH1 knockdown viability, ATP luminescence, 48 h. 2% of 360,000 active. Potency, µM (doses to about 46.1 µM), for the others: at the top dose activity, negative = toxicity, hits mostly cytotoxic;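 note: potency is the fitted concentration of half-maximal effect; 0% = DMSO wells and -100% = cell-free medium wells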
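Viability of IDH1-knockdown HT-1080 fibrosarcoma cells was assessed by CellTiter-Glo after 48 h at 37 °C with titrated compound; concentration-effect curves were classified by fit quality and response size.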
DT40 TDP1 no CPT – qHTS for Inhibitors of human tyrosyl-DNA phosphodiesterase 1 (TDP1): qHTS in cells in absence of CPT | DT40 Tdp1-/- hTDP1 cells, no CPT, ATP luminescence, 48 h | Potency, µM (highest dose often 46.2 µM), inactives show top-dose activity change, negative = growth inhibition, usual class: inhibitors | 15% of 420,000 active | AID 686978, 2013; note: potency is the fitted concentration of half-maximal effect; nearly all actives have a fitted effect of over 55% in size
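Cells were dispensed at 400 per well, compounds added by pin tool, plates incubated ≥48 hr at 37 °C, then CellTiter-Glo added for 30 min at room temperature before luminescence reading. Line: DT40 Tdp1-/- complemented with hTDP1; camptothecin omitted.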
ELG1 DNA repair – blocks ELG1-dependent DNA repair in HEK293T cells. Potency, µM (highest dose often 46.1 µM), for the others: at the top dose activity change, negative = inhibition, usual class: inhibitors. HEK293T ELG1-luciferase reporter, luminescence, 16 h; DNA damage induced by 5-fluorouridine. 2.3% of 330,000 active. AID 504467; note: potency is the fitted concentration of half-maximal effect; nearly all actives have a fitted effect of over 55% in size
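DMSO vehicle served as the neutral condition. Each well held 2,000 cells given 5-fluorouridine plus compound; after 16 hr at 37 °C/5% CO2, ONE-Glo was added and luciferase measured 30 min later.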
HT1080-NT tox – kills 2HG-producing HT-1080-NT fibrosarcoma cells; HT-1080-NT fibrosarcoma viability, CellTiter-Glo ATP luminescence, 48 h; Potency, µM (doses to about 46.1 µM), without a hit: at the top dose activity, negative = less viability, hits mostly cytotoxic; 1.6% of 360,000 active;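 note: NT is the 2HG producing partner of a matched IDH1 knockdown line; potency is the fitted concentration of half-maximal effect; 0% = DMSO-treated cells and -100% = media-only wells without cells; nearly all actives have a fitted effect of over 55% in size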
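Viability of the 2HG-overproducing fibrosarcoma line after 48 hours of compound exposure at 37 degrees C was determined by luminescence with CellTiter-Glo, and concentration-effect curves were then fitted and categorized.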
TDP1 cell CPT – DT40-hTDP1 cell growth loss with CPT; chicken DT40 Tdp1-/-;hTDP1 cells + 20 nM CPT, ATP luminescence, 48 h; Potency, µM (top dose mostly 46.2 µM), for inactives: top-dose activity change, negative = growth inhibition, hits mostly inhibitors; 12% of 420,000 active; AID 686979; note: potency is the fitted concentration of half-maximal effect; nearly all actives have a fitted effect of over 55% in size
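Cell growth measured by CellTiter-Glo luminescence after a minimum 48 h, 37 C compound exposure with 20 nM CPT in Tdp1-knockout DT40 cells stably expressing hTDP1, seeded 400/well; qHTS titration format.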
* = called active by the depositor; i = inactive; ? = inconclusive; · = not tested or not shown; ! = not active in a repeat; [ ] = dose if it differs, or a comment. Compounds with a hit are over-represented: about 19% of the library has one in this group of screens. Unless noted, calls come from the whole dose curve; as a rule, active = well fitted curve in the direction sought with a large enough effect; inconclusive = small, poorly fitted or top-dose-only effect, or another doubt; inactive = no such curve, though single readings can be large; an effect the other way counts as inactive or inconclusive. Unless noted, % is set by controls: 0 for no effect and ±100 for the full control effect.

SMILES	IL-1B inflam inh	HT1080 IDH1KD tx	DT40 TDP1 no CPT	ELG1 DNA repair	HT1080-NT tox	TDP1 cell CPT
Cc1ccc(F)cc1S(=O)(=O)NCc1nc(N2CCCC2)c2cccc(C)c2n1	·	·	23µM*	·	·	?
N/C(Cc1ccc(Cl)cc1)=N\OC(=O)Cc1ccc([N+](=O)[O-])cc1	-103*	5%	?	-10%	6%	?
Cc1cccc2c(N3CCCC3)nc(CNS(=O)(=O)c3ccccc3F)nc12	·	·	?	·	·	2%[9.04 µM]
CCCCNc1c(-c2cccc(-c3cc(C(C)=O)cs3)c2)nc2ccc(C)cn12	-103*	?	13µM*	?	21µM*	16µM*
Cc1nc2ccccc2n1CC(O)COc1ccc(Br)cc1 (stereo not drawn)	?	-14%	18µM*	?	-21%	?
CC(C)NC(=O)C1Cc2c(-c3ccc(Cl)cc3)ccnc2O1 (stereo not drawn)	25	8%	-28%	·	5%	-29%
O=C(COC(=O)c1ccc(F)c(S(=O)(=O)N2CCOCC2)c1)Nc1ccc2c(c1)OCO2	9	0%	3%	0%	-5%	9%
CCC(CC)C1C(C#N)=C(N)Oc2n[nH]c(C)c21 (stereo not drawn)	-88*	11µM*	16µM*	0%	11µM*	18µM*
Cc1c(-n2c(SCC(N)=O)nc3ccccc3c2=O)c(=O)n(-c2ccccc2)n1C	0	6%	-11%	8%	5%	0%
C[C@@H]1CN([C@@H](C)CO)S(=O)(=O)c2ccc(Br)cc2O[C@@H]1CN(C)C(=O)NC1CCCCC1	2	1%	-22%	·	0%	-1%
OC1C(O)C(O)C(O)C(O)C1O (stereo not drawn)	11	5%	?	17%	?	15µM*!
COCCN1C(=O)CN(S(C)(=O)=O)CC1(C)C(=O)NCc1ccccc1 (stereo not drawn)	17	19%	0%	·	24%	-22%
COc1ccccc1Cn1c(=S)[nH]c2cc(C(=O)NCCN(C)C)ccc2c1=O	-56*	-39%	-19%	-2%	-26%	?
CCOC(=O)C1=C[C@@H](C(C)(C)C)N(S(=O)(=O)c2ccc(C)cc2)[C@H]1c1ccc(OC)cc1	-9	-3%	21µM*	·	-4%	?
COC(=O)c1ccc(NC(=O)c2cc(S(=O)(=O)N3CCc4ccccc43)cn2C)cc1	·	·	-9%	·	·	-17%
CC(=O)Nc1ccc(NC(=O)C2CC(=O)N(c3ccccc3Cl)C2)cc1 (stereo not drawn)	-8	-6%	-17%	-10%	2%	2%
Cc1cc(C(=O)OCC(=O)NC2CCS(=O)(=O)C2)c2ccccc2n1 (stereo not drawn)	6	10%	-9%	14%	13%	1%
CSc1ccc(CN2CCC(C)(Oc3ccccc3)C2)cc1 (stereo not drawn)	-9	-19%	?	·	?	?
O=C1CS/C(=N/N=C/c2ccccc2OS(=O)(=O)c2ccccc2)N1	23	6%	1µM*	3%	0%	1µM*
COc1ccc(Cl)cc1NC(=O)CCN1C(=O)C2C3C=CC(C4CC34)C2C1=O (stereo not drawn)	-1	20%	6%	-6%	7%	0%
COc1cccc(-n2c(SC)nnc2C2CCN(Cc3cccc(OC)c3O)CC2)c1	·	·	?	·	·	-2%[9.04 µM]
CSc1ccccc1NC(=O)c1cc(-c2cccnc2)nc2ccc(Br)cc12	?	2%	21µM*	23µM*	-4%	?
CCC(c1nnnn1C1CCCC1)N(Cc1cccs1)Cc1cc2cc(C)ccc2[nH]c1=O (stereo not drawn)	-54*	0%	21µM*	?	6%	18µM*
Cc1c(Cl)cccc1NC(c1ccc(F)cc1)c1nnc(-c2ccccc2)o1 (stereo not drawn)	·	·	23µM*	·	·	?
Cc1ccc(S(=O)(=O)Nc2ccc3c(c2)c2c(n3S(=O)(=O)c3ccc(C)cc3)CCCC2=O)cc1	25	-15%	8.2µM*	?	-5%	5.8µM*
SMILES	IL-1B inflam inh	HT1080 IDH1KD tx	DT40 TDP1 no CPT	ELG1 DNA repair	HT1080-NT tox	TDP1 cell CPT
O=C(c1ccc2c(c1)N(Cc1ccccc1)C(=O)c1ccccc1S2(=O)=O)N1CCOCC1	·	·	-17%	·	·	6%
O=C(N/N=C/c1ccc(O)cc1O)c1ccc(NC(=O)C2CCCCC2)cc1	267	9.2µM*	7.3µM*	8%	?	6.5µM*
O=C(c1ccccc1)N1CCN(c2ncnc3sc4c(c23)CCC4)CC1	0	-26%	23µM*	9.2µM*	-5%	21µM*
CCCCCSc1ncnc2c1sc1nc(N3CCOCC3)c3c(c12)CCCC3	·	·	-8%	·	·	-2%
C#CCN(C[C@@H]1[C@@H](OC(=O)NCc2ccc(OC)c(OC)c2)[C@@H](OC(=O)NCc2ccc(OC)c(OC)c2)CN(C(=O)OC(C)C)N1C(=O)OC(C)C)S(=O)(=O)c1ccc(C)cc1	?	-9%	9.2µM*	·	1%	12µM*
COc1ccc(CCn2c(=O)c3cccnc3n(CC(=O)Nc3c(C)cccc3C)c2=O)cc1OC	·	·	-24%	·	·	14%
COCCCNC(=O)CCn1c(=O)c2ccccc2n(CC(=O)Nc2c(C)cc(C)cc2C)c1=O	·	·	-11%	·	·	-9%
COc1ccc2ccccc2c1CN(C)Cc1ccccc1	-28	-9%	?	-22%	-18%	-29%
C/C(=N\NC(=O)C1CC1)c1ccc(OC(F)F)cc1OC(F)F	-6	17%	?	6%	10%	-5%
CCOC(=O)c1c(C)nn(-c2ccc(NC(=O)/C=C/C(=O)O)cc2)c1C	0	21%	1.5µM*	?	5%	-14%
CC(O)(c1ccc(F)c(F)c1)c1nc(-c2cccc(C(F)(F)F)c2)cs1 (stereo not drawn)	-16	?	?	·	?	18µM*
Cc1cc(C(Br)(Br)Br)nc2ccccc12	·	·	2.5µM*	·	·	2.5µM*
Cc1cccc(NC(=O)CSc2nccn2-c2cccc(Cl)c2)c1C	·	·	?	·	·	21µM*
O=C(CCCOc1ccc(Cl)cc1Cl)N/N=C\C1CCCCC1	-51*	-8%	-8%	-5%	0%	-17%
